# The sample as a whole holds a higher share of hits than the screen did.
# T cruzi growth-1: inhibitors of T. cruzi proliferation. AID 624255. hit rate 5.9% among 77,000. T. cruzi beta-gal in NIH3T3, GalScreen luminescence, 90 h. inhibition, % at 8.34 µM;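 active = mean inhibition above about 93%, with at least 55% of replicates each passing it, limit read from the data, passing the limit was not always enough; inconclusive = only one of those two conditions holds; inactive = neither condition holds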
# C diff growth: inhibitors of Clostridium difficile growth; Clostridium difficile clinical isolate growth, OD600, 24 h; active compounds read low; growth activity, negative = inhibition, % at 16 µg/mL (by protocol); hit rate 0.25% among 86,000; AID 1259249;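 active = mean growth activity at or below -80% and every replicate also at or below -80%; inconclusive = mean at or below -80% but some replicate above -80%; inactive = mean growth activity above -80%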;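 also: 0% = DMSO wells and -100% = levofloxacin 16 µg/mL wells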
# T cruzi growth-2: inhibitors of T. cruzi proliferation | shares compounds with T cruzi growth-1 | T. cruzi beta-gal in NIH3T3, GalScreen luminescence, 90 h | inhibition, % at 8.35 µM | hit rate 72% among 5,600 | AID 651739;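 active = mean replicate inhibition above about 95% and at least 55% of replicates individually reaching it, limit read from the data; inconclusive = only one of the two criteria is met; inactive = neither criterion is met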
# T cruzi growth-3: Trypanosoma cruzi proliferation inhibition; hit rate 21% among 5,600; T. cruzi beta-gal in NIH3T3, GalScreen luminescence, 90 h; inhibition, % at 2.09 µM; shares compounds with T cruzi growth-1;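 active = mean inhibition above about 95%, with at least 55% of replicates also reaching it, limit read from the data; inconclusive = meets just one of the two conditions; inactive = meets neither condition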;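 also: plate controls were neutral control median for no effect and positive control median for full effect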
# NIH3T3 tox: NIH/3T3 (mouse) viability loss; shares compounds with T cruzi growth-1; cytotoxicity (signal decrease), % at 8.35 µM; NIH/3T3 viability, CellTiter-Glo ATP luminescence, 90 h; hit rate 14% among 5,600;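 active = mean signal decrease across replicates above about 35% based on untreated-well scatter, with enough replicates individually passing, limit read from the data; inconclusive = no rule stated though some were filed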;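 also: 0% = median of neutral control wells and 100% = median of positive control wells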
# NIH3T3 tox 2: cytotoxicity in mouse NIH/3T3 fibroblasts | shares compounds with T cruzi growth-1 | NIH/3T3 viability, CellTiter-Glo ATP luminescence, 90 h | hit rate 56% among 5,600 | inhibition, % at 24.9 µM;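 active = mean loss of cell viability signal at or above a set limit, and enough replicates individually reaching it; inconclusive = meets only the mean limit or only the replicate share; inactive = meets neither condition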;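 also: 0% = median of neutral control wells and 100% = median of positive control wells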
# The depositor's hits bear a star; ? = inconclusive; . = no result given; ! = not active in a repeat.
SMILES,T cruzi growth-1,C diff growth,T cruzi growth-2,T cruzi growth-3,NIH3T3 tox,NIH3T3 tox 2
CN(C)C(=O)C[C@@H]1CC[C@@H]2[C@H](COc3ccc(NC(=O)C4CCCC4)cc3C(=O)N2C)O1,.,-0.1,.,.,.,.
C/C=C/c1ccc([C@H]2[C@@H](C#N)N(c3ncc(CC)s3)[C@H]2CO)cc1,101.1*,0.1,105.8*,99.9*,2.4,18.4
COc1ccc(NC(=O)N2CCCCN3[C@@H](CO)[C@H](c4ccc(-c5ccccc5C)cc4)[C@@H]3C2)cc1,102.3*,5.2,101.2*,65.6,24.9,103.7*
CN1c2ccc(Br)cc2[C@H]2[C@H](CCN2C(=O)Nc2cc(F)ccc2F)[C@H]1CO,?,56.1,104.5*,40.1,11.2,44.2*
C[C@H](CO)N1C[C@H](C)[C@H](CN(C)S(=O)(=O)c2ccc(F)cc2)Oc2ccc(NC(=O)C3CC3)cc2CC1=O,49.0,-0.7,.,.,.,.
C[C@H]1CCCCO[C@@H](CN(C)CC2CCCCC2)[C@@H](C)CN([C@@H](C)CO)C(=O)c2cc(NC(=O)Nc3ccc(F)cc3)ccc2O1,124.7*,0.0,101.4*,119.5*,60.0*,103.4*
CS(=O)(=O)N1C[C@H](O)COC[C@H]2O[C@@H](CC(=O)NC3Cc4ccccc4C3)CC[C@@H]21,-75.5,7.8,.,.,.,.
CCCNC(=O)[C@H]1[C@H](CO)[C@H]2Cn3c(cccc3=O)[C@H]2N1CC1CCCCC1,10.0,-0.5,.,.,.,.
O=S(=O)(Cc1ccccc1)N1CCCCN2[C@@H](CO)[C@H](c3ccc(-c4cncnc4)cc3)[C@@H]2C1,84.9,-1.9,.,.,.,.
C[C@H](CO)N1C[C@H](C)[C@@H](CN(C)C(=O)c2cccnc2)Oc2ncc(C3=CCCCC3)cc2C1=O,.,1.0,.,.,.,.
C/C=C/c1ccc2c(c1)O[C@@H](CN(C)Cc1ccncc1)[C@@H](C)CN([C@@H](C)CO)S2(=O)=O,108.8*,-2.2,96.3*,101.3*,32.7,28.7*
CO[C@@H]1CN(C)C(=O)c2cc(NC(=O)c3ccno3)ccc2OC[C@@H](C)N(S(C)(=O)=O)C[C@H]1C,21.6,.,.,.,.,.
C[C@@H]1CCCCO[C@H](CN(C)CC2CCCCC2)[C@H](C)CN([C@H](C)CO)C(=O)c2cc(NC(=O)c3ccncc3)ccc2O1,16.2,.,.,.,.,.
CC(C)NC(=O)N(C)C[C@@H]1OCCCC[C@H](C)Oc2ccc(NC(=O)NC3CCCCC3)cc2C(=O)N([C@@H](C)CO)C[C@@H]1C,14.1,-3.5,.,.,.,.
C[C@H]1CN([C@@H](C)CO)C(=O)Cc2cc(NS(=O)(=O)c3ccc(Cl)cc3)ccc2O[C@@H]1CN(C)Cc1ccc(-c2ccccc2)cc1,98.9*,.,104.6*,53.4,6.4,106.5*
CN(C)C(=O)c1cccc(-c2ccc3c(c2)[C@H]2[C@H](CCN2Cc2ccccc2F)[C@H](CO)N3)c1,21.1,-21.6,.,.,.,.
COc1ccc(CN(C)C[C@@H]2Oc3ccc(NS(=O)(=O)c4ccc(OC)cc4)cc3CC(=O)N([C@@H](C)CO)C[C@@H]2C)cc1,75.9,-8.2,.,.,.,.
CCC(=O)N[C@H]1CC[C@@H](CC(=O)NCc2ccccc2F)O[C@@H]1CO,-70.3,.,.,.,.,.
C[C@@H]1CCCCO[C@H](CN(C)C(=O)C2CCCCC2)[C@H](C)CN([C@@H](C)CO)C(=O)c2cc(N(C)C)ccc2O1,110.4*,-20.1,67.6,21.1,-0.9,3.1
CN1c2ccc(-c3ccc(C#N)cc3)cc2[C@@H]2[C@@H](CCN2C(=O)Nc2ccccc2F)[C@@H]1CO,83.7,-12.2,.,.,.,.
CO[C@@H]1CN(C)C(=O)c2cc(NC(=O)C3CC3)ccc2OC[C@H](C)N(Cc2cccc(F)c2)C[C@H]1C,98.9*,.,?,37.6,-2.3,-0.1
CCCN(C)C[C@H]1Oc2cc(-c3ccccc3OC)ccc2S(=O)(=O)N([C@@H](C)CO)C[C@H]1C,52.2,-5.3,.,.,.,.
C[C@@H]1CCCCO[C@H](CN(C)S(=O)(=O)c2cccs2)[C@@H](C)CN([C@@H](C)CO)C(=O)c2cc(NC(=O)C3CCCCC3)ccc2O1,57.2,-6.8,.,.,.,.
CCNC(=O)[C@@H]1[C@@H](CO)[C@@H]2Cn3c(ccc(-c4ccc(OC)cc4)c3=O)[C@@H]2N1Cc1ccccc1,99.8*,1.5,5.6,-25.3,-13.5,0.5

# From PubChem BioAssay
